FLuc inh: inhibitors of firefly (Photinus pyralis) luciferase; P08659; purified P. pyralis luciferase, luminescence, biochemical; Potency, µM (top dose mostly 115 µM), usual class: inhibitors; actives 2.5% (n = 76,000); note: % is set by controls: 0 for no effect and ±100 for the full control effect; nearly all actives have a fitted effect of over 65% in size
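Biochemical qHTS: compound (6-point titration) added to 10uM D-luciferin plus 10uM ATP in Tris acetate pH 7.5 buffer with Mg, Tween-20 and BSA, then purified enzyme at 10nM; light output imaged.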
3T3 cytotox: cytotoxic compounds in NIH 3T3 cells. NIH 3T3 viability, CellTiter-Glo ATP luminescence, 48-72 h. actives 4.3% (n = 94,000). Potency, µM (doses to about 96.7 µM), for the others: at the highest dose activity change, negative = cytotoxicity, usual class: inhibitors; note: % is set by controls: 0 for no effect and ±100 for the full control effect; nearly all actives have a fitted effect of over 55% in size
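Cells were seeded at 400 per well, treated with pin-transferred compound, and kept 48 or 72 hr at 37 °C before CellTiter-Glo addition and luminescence imaging of cellular ATP.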
HEK293 tox: kills HEK 293 cells | HEK 293 viability, ATP luminescence (CellTiter-Glo), 48-72 h | Potency, µM (titrated, usually from 115 µM), without a hit: at the highest dose activity change, negative = cytotoxicity, usual class: inhibitors | actives 6.6% (n = 94,000) | AID 1345083; note: % is set by controls: 0 for no effect and ±100 for the full control effect; nearly all actives have a fitted effect of over 60% in size
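Read-out: CellTiter-Glo ATP luminescence. Cells: HEK 293, 250 cells/well. Exposure: 48 or 72 hr, 37 degree Celsius.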
hNpr1 antagonist: blocks ANP-stimulated signaling of human Npr1 receptor | HEK293 hNpr1 GloSensor cGMP, ANP-stimulated luminescence | Potency, µM (top dose mostly 46.3 µM), inactives show at the highest dose activity change, negative = inhibition, actives largely listed as inhibitors | actives 1.6% (n = 76,000) | AID 1347048; calls by dose curve; note: % is set by controls: 0 for no effect and ±100 for the full control effect; nearly all actives have a fitted effect of over 60% in size
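HEK293 cells stably expressing human Npr1 and cGMP GloSensor pGS-40F, loaded 2 h with 2% GloSensor reagent, given compound 30 min at room temperature. Luminescence read before and 20 min after 0.1 nM hNppA.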
GPT2 inh: blocks human glutamate pyruvate transaminase 2. Q8TD30. AID 1671188. actives 0.25% (n = 100,000). Potency, µM (highest dose often 57.7 µM), without a hit: at the top dose activity change, negative = inhibition, usual class: inhibitors. Recombinant GPT2, coupled pyruvate oxidase/HRP Amplex Red fluorescence; note: % is set by controls: 0 for no effect and ±100 for the full control effect; nearly all actives have a fitted effect of over 60% in size
Target sequence (Q8TD30 whole entry, looked up): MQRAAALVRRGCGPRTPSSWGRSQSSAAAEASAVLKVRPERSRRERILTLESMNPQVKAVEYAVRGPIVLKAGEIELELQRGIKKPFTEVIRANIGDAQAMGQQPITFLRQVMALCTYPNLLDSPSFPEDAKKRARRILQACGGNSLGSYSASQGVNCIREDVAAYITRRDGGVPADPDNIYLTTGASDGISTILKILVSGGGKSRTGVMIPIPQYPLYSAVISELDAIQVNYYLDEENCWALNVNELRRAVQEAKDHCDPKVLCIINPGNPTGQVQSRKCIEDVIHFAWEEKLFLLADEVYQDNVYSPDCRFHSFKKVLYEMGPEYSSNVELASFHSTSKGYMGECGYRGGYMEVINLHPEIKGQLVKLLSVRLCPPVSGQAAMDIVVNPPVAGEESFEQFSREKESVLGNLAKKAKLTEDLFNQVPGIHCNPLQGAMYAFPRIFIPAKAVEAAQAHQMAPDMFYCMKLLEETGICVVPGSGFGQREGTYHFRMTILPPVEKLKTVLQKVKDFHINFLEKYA
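Recombinant GPT2 (10ng/uL) with 250uM a-KG and 2mM L-alanine, 30 min at room temperature, in HEPES pH 7.5 buffer. Pyruvate detected by pyruvate oxidase/HRP/Amplex Red fluorescence after 30 min in the dark; AOA (50uM) as positive control.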
Npr1 antag conf: confirmation of human Npr1 natriuretic peptide receptor antagonists; shares compounds with hNpr1 antagonist; HEK293 hNpr1 cGMP GloSensor luminescence, ANP-stimulated; Potency, µM (series often up to 57.6 µM), for inactives: at the highest dose activity change, negative = inhibition, most hits filed as inhibitors; actives 76% (n = 1,400); calls by dose curve; note: nearly all actives have a fitted effect of over 70% in size
Npr2 selectivity: antagonizes human Npr2, subtype selectivity check | shares compounds with hNpr1 antagonist | HEK293 hNpr2 GloSensor cGMP luminescence, CNP-stimulated | Potency, µM (doses to about 57.6 µM), inactives show at the top dose activity change, negative = inhibition, most hits filed as inhibitors | actives 67% (n = 1,400); calls by dose curve; note: nearly all actives have a fitted effect of over 70% in size
FLuc inh counter: counter-screen for Npr1 antagonists: firefly luciferase inhibitors; shares compounds with hNpr1 antagonist; purified FLuc enzyme, luminescence, Km substrate; Potency, µM (highest dose often 57.6 µM), for the others: at the top dose activity change, negative = inhibition, usual class: inhibitors; actives 0.7% (n = 1,400); AID 1347047; note: 0% is about no effect
GloSensor cGMP: reduces cGMP signal in GloSensor control cells; shares compounds with hNpr1 antagonist; Potency, µM (titrated, usually from 57.6 µM), inactives show at the top dose activity change, negative = inhibition, most hits filed as inhibitors; HEK293 GloSensor cGMP, SNP-stimulated, luminescence; actives 69% (n = 1,400); calls by dose curve; note: % is set by controls: 0 for no effect and ±100 for the full control effect; nearly all actives have a fitted effect of over 70% in size
Numbers without * were called inactive; ! = repeats disagree; [ ] = dose if it differs, or a comment. The list is not random: actives were taken first. Their share in the collection is about 10%. Unless noted, calls come from the whole dose curve; as a rule, active = well fitted curve in the direction sought with a large enough effect; inconclusive = small, poorly fitted or top-dose-only effect, or another doubt; inactive = no such curve, though single readings can be large; an effect the other way counts as inactive or inconclusive. Potency is the fitted concentration of half-maximal effect.

Screening Cc1ccccc1S(=O)(=O)N1CCCC(CCC(=O)Nc2cccc(Cl)c2)C1 (centres undefined) returned FLuc inh inactive, 3T3 cytotox inconclusive, HEK293 tox 22µM*, hNpr1 antagonist 11µM*, GPT2 inh -22%, Npr1 antag conf 24µM*, Npr2 selectivity 27µM*, FLuc inh counter 2% and GloSensor cGMP 27µM*.
COc1ccccc1C(=O)N1CC(Oc2ccc(-c3nc(-c4ccccc4)no3)cc2)C1 was read as FLuc inh inactive, 3T3 cytotox inconclusive, HEK293 tox inconclusive, hNpr1 antagonist 11µM*, GPT2 inh inactive, Npr1 antag conf 24µM*, Npr2 selectivity 24µM*, FLuc inh counter -25% and GloSensor cGMP 22µM*.
For O=C(O)c1ccc(CN2C[C@@H]3OCC(=O)N(CC4CC4)[C@@H]3C2)cc1 the results were FLuc inh inactive, 3T3 cytotox 4%[138 µM], HEK293 tox -2%[172 µM], hNpr1 antagonist 0%[70.6 µM] and GPT2 inh 3%[88.5 µM].
Screening COc1ccc(CC(=O)N2CCC(Cc3nc(-c4ccc(F)cc4)no3)CC2)cc1 returned FLuc inh inactive, 3T3 cytotox inconclusive, HEK293 tox inconclusive, hNpr1 antagonist 5.6µM*, GPT2 inh 4%, Npr1 antag conf 7.7µM*, Npr2 selectivity 6.9µM*, FLuc inh counter -2% and GloSensor cGMP 6.1µM*.
For CNC(=O)c1cn2cc(-c3ccc(C(F)(F)F)cc3)sc2n1 the results were 3T3 cytotox -9%[138 µM], HEK293 tox -8%[172 µM] and GPT2 inh inactive.
`O=C(CCC1CCCC1)N1CCC(c2noc(COc3ccc(F)cc3)n2)C1` (centres undefined) gave FLuc inh inactive, 3T3 cytotox inconclusive, HEK293 tox 45µM*, hNpr1 antagonist 10µM*, GPT2 inh -8%, Npr1 antag conf 11µM*, Npr2 selectivity 15µM*, FLuc inh counter -7% and GloSensor cGMP 9.7µM*.
`CN(Cc1cccc(C(=O)Nc2cccc(C#N)c2)c1)CC1COCCO1` (centres undefined) gave FLuc inh inactive, 3T3 cytotox -17%, HEK293 tox inconclusive, hNpr1 antagonist inconclusive, GPT2 inh -1%, Npr1 antag conf inconclusive, Npr2 selectivity inconclusive, FLuc inh counter 1% and GloSensor cGMP 0%.
Cc1nn2c(c1-c1ccccc1C(C)C)N(CCC(C)C)CCC2 was read as FLuc inh inactive, 3T3 cytotox 8.9µM*, HEK293 tox 11µM*, hNpr1 antagonist 2.5µM*, GPT2 inh -14%[88.5 µM], Npr1 antag conf 1.6µM*, Npr2 selectivity 2.5µM*, FLuc inh counter -10%[86.2 µM] and GloSensor cGMP 1.8µM*.
`CCOc1ccc(-c2cc3c(=O)n(CC(O)c4ccc(C(C)C)cc4)ccn3n2)cc1` (centres undefined) gave FLuc inh inactive, 3T3 cytotox -15%, HEK293 tox 6%, hNpr1 antagonist 3% and GPT2 inh inactive.
Screening COC(=O)CNC(=O)N1CCC(N2C(=O)C(OCC3CC3)C23CCCCC3)CC1 (centres undefined) returned FLuc inh inactive, 3T3 cytotox -17%, HEK293 tox -17%, hNpr1 antagonist -7% and GPT2 inh inactive.
Screening COc1ccccc1CC(=O)N1CCCc2ncc(C(=O)Nc3cccc(F)c3)cc21 returned FLuc inh inactive, 3T3 cytotox 89µM*, HEK293 tox 63µM*, hNpr1 antagonist 32µM*, GPT2 inh inactive, Npr1 antag conf 35µM*, Npr2 selectivity 35µM*, FLuc inh counter -15%[86.2 µM] and GloSensor cGMP 35µM*.
COc1cccc(CCc2nc(-c3nnn4c3COC(c3ccc(Cl)cc3)C4)no2)c1 (centres undefined) was read as FLuc inh inactive, 3T3 cytotox inactive, HEK293 tox -5%, hNpr1 antagonist 10% and GPT2 inh inactive.
CCn1cc(S(=O)(=O)N2CCC3(CCC3N3CCOCC3)CC2)cn1 (centres undefined) was read as 3T3 cytotox -5%, HEK293 tox 3% and GPT2 inh -4%.
`O=C(CN1C(=O)COc2ccc(C(=O)COc3cccc(F)c3)cc21)NCc1ccc2c(c1)OCO2` gave FLuc inh inactive, 3T3 cytotox -5%, HEK293 tox -16%, hNpr1 antagonist -18% and GPT2 inh 4%.
`CC(C)CCNC1(Cc2cc(CN3CCOCC3)on2)COC1` gave FLuc inh inactive, 3T3 cytotox 3%[174 µM], HEK293 tox inactive, hNpr1 antagonist 6%[70.6 µM] and GPT2 inh -5%[88.5 µM].
COc1cc(SC)ccc1C(=O)N[C@H]1CCN2C(=O)N(c3ccc(C)cc3)C(=O)[C@@H]2C1 was read as FLuc inh inactive, 3T3 cytotox -13%, HEK293 tox -4%, hNpr1 antagonist -5% and GPT2 inh inconclusive.
CC(C)CNC(=O)c1cc(-c2cccnc2)nc2c1cnn2C was read as 3T3 cytotox inconclusive, HEK293 tox inconclusive and GPT2 inh -8%[88.5 µM].
Screening COc1ccccc1-c1nc(C(=O)N2CCOCC2)n2ccccc12 returned 3T3 cytotox 3%, HEK293 tox inactive and GPT2 inh -11%.
CC(C)C(=O)N1CCC(CCOc2ccccc2F)C1 (centres undefined) was read as FLuc inh inactive, 3T3 cytotox inconclusive, HEK293 tox inconclusive, hNpr1 antagonist -20% and GPT2 inh inactive.

Screens from PubChem.
